According to publication PMC7862700, “An all-to-all approach to the identification of sequence-specific readers for epigenetic DNA modifications on cytosine”:

How the values were obtained:
Experiment in all cases: DAPPL (digital affinity profiling via proximity ligation, sequencing); 10 mM Tris-HCl pH 7.5, 50 mM NaCl, 1 mM DTT, 4% glycerol, room temperature, 30 min; GST-TFs on glutathione beads, 16-mer random dsDNA library, 0.1% formaldehyde crosslink after washing; high values mean tight binding
Conditions in all cases: protein: recombinant; tags: N-terminal GST; dsDNA, one strand shown
FLI1 = target: T1, FLI1 (Homo sapiens, UniProt Q01543 1-452)
T1 sequence: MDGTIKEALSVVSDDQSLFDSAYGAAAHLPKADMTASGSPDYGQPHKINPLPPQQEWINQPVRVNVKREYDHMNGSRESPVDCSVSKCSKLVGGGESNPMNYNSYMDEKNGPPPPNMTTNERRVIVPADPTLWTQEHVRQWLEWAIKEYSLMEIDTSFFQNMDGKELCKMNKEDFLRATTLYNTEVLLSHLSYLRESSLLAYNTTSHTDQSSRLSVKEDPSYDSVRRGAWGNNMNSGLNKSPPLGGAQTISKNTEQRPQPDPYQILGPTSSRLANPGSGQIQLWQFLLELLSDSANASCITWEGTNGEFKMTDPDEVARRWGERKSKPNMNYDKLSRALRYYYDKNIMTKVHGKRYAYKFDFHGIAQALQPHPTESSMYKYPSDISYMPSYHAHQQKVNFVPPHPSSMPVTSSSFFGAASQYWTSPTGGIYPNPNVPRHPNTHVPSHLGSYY
In short: (§1)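 Binding signal is defined as a hexamer's read frequency for one factor over its frequency for the tag-only sample. To obtain reads, GST-fused human transcription factors were expressed in yeast, captured on glutathione beads, barcoded with DNA and pooled with that sample. Pools met 200 nmole of a 16-mer random double-stranded DNA library in Tris/NaCl/DTT/glycerol buffer for 30 min at room temperature before washing, 0.1% formaldehyde crosslinking, proximity ligation (BsaI/T4 ligase, 1 h, 37 °C), PCR and Illumina NextSeq500 sequencing.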

ELK1 = target: T2, ELK1 (Homo sapiens, UniProt P19419 1-428)
T2 sequence: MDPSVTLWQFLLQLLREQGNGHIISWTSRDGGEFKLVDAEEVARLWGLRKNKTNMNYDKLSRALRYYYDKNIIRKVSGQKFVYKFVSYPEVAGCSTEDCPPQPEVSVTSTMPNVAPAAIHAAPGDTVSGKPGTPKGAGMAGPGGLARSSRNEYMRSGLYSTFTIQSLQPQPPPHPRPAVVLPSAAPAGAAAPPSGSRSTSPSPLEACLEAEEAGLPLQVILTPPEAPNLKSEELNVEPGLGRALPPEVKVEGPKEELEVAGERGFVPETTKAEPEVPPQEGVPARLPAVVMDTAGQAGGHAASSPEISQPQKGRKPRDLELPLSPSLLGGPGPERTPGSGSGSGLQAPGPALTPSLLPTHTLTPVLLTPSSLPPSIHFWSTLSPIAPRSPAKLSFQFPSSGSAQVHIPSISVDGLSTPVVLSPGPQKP
In short: as §1

GABPA = target: T3, GABPA (Homo sapiens, UniProt Q06546 1-454)
T3 sequence: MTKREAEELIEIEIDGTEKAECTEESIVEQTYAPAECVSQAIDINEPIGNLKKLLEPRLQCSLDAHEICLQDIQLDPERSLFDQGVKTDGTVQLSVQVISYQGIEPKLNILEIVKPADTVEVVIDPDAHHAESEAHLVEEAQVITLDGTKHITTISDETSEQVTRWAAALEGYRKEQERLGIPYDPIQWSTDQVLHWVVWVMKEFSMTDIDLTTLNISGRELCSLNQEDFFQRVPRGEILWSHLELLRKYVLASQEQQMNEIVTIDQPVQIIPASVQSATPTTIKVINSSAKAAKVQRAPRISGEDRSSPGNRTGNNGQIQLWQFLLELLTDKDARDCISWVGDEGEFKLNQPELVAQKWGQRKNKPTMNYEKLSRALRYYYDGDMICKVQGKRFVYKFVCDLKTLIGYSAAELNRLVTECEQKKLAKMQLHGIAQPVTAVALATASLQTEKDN
In short: as §1

ERG = target: T4, ERG (Homo sapiens, UniProt P11308 1-479)
T4 sequence: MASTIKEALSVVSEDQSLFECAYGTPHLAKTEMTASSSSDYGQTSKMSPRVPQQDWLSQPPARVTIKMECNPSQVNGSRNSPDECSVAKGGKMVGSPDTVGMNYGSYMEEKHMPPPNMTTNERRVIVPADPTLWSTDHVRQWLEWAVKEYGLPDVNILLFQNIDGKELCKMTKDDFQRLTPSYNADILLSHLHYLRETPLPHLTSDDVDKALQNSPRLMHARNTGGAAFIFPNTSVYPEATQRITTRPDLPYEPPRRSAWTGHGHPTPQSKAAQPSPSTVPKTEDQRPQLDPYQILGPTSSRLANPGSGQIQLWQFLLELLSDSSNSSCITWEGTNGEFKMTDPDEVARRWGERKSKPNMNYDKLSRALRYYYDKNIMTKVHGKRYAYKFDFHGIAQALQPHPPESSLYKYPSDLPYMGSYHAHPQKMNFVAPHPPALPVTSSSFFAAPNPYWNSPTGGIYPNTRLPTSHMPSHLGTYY
In short: as §1

ELF1 = ELF1 (Homo sapiens, UniProt P32519 1-619)
In short: as §1

EHF = target: T5, EHF (Homo sapiens, UniProt Q9NZC4 1-300)
T5 sequence: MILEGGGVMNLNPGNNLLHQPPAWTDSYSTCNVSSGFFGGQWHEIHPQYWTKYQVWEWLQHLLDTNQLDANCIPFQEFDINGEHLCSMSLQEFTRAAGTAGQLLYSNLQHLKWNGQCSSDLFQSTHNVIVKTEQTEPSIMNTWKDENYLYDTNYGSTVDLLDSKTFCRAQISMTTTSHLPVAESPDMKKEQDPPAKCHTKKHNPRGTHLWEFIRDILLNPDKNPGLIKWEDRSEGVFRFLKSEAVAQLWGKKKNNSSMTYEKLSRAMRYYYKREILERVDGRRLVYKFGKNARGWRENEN
In short: as §1

SPI1 = SPI1 (Homo sapiens, UniProt P17947 1-270)
In short: as §1

SPIB = SPIB (Homo sapiens, UniProt Q01892 1-262)
In short: as §1

ELK3 = target: T6, ELK3 (Homo sapiens, UniProt P41970 1-407)
T6 sequence: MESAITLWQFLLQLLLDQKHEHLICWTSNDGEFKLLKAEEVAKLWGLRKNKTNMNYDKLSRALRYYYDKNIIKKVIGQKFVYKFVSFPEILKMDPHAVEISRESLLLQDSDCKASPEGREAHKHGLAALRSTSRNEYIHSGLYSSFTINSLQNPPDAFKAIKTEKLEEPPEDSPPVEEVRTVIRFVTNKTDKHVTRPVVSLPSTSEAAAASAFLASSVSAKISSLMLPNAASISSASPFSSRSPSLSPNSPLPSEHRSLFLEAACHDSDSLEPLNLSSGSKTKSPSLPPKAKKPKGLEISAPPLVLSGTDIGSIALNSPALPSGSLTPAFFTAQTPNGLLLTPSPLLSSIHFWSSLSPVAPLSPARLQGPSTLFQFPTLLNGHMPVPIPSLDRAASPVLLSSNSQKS
In short: as §1

Sequence of SPIB (Q01892 whole entry): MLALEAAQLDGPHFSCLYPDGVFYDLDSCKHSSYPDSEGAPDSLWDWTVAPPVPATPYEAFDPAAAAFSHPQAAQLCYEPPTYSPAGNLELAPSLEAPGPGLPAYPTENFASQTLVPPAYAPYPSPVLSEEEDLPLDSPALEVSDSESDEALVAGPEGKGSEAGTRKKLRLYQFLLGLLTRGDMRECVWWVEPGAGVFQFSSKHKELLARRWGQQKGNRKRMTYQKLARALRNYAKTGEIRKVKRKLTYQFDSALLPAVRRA
Sequence of ELF1 (P32519 whole entry): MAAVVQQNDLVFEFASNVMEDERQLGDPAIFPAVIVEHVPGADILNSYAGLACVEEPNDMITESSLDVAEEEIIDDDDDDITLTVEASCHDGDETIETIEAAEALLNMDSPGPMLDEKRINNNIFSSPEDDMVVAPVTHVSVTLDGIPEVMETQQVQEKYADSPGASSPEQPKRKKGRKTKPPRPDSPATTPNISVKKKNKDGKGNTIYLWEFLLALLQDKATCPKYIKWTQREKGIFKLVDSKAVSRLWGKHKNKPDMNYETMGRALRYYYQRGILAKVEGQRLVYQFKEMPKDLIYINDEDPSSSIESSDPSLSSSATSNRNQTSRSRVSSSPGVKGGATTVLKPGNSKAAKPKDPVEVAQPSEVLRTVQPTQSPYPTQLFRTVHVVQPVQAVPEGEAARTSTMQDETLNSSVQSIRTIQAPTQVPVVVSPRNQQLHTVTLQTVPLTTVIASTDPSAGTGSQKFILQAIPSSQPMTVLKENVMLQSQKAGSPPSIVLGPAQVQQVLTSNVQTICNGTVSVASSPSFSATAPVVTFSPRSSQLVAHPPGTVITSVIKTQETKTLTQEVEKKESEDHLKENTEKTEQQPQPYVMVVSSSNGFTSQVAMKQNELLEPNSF

Sequence | binding signal (FLI1) | binding signal (ELK1) | binding signal (GABPA) | binding signal (ERG) | binding signal (ELF1) | binding signal (EHF) | binding signal (SPI1) | binding signal (SPIB) | binding signal (ELK3)
CCTTGG | 1.28 fold enrichment (6-mer frequency, TF over GST control) | 1.41 fold enrichment (6-mer frequency, TF over GST control) | 1.34 fold enrichment (6-mer frequency, TF over GST control) | 1.28 fold enrichment (6-mer frequency, TF over GST control) | 1.28 fold enrichment (6-mer frequency, TF over GST control) | 1.37 fold enrichment (6-mer frequency, TF over GST control) | 1.24 fold enrichment (6-mer frequency, TF over GST control) | 1.32 fold enrichment (6-mer frequency, TF over GST control) | 1.4 fold enrichment (6-mer frequency, TF over GST control)
TCTGGC | 1.36 fold enrichment (6-mer frequency, TF over GST control) | 1.26 fold enrichment (6-mer frequency, TF over GST control) | 1.29 fold enrichment (6-mer frequency, TF over GST control) | 1.27 fold enrichment (6-mer frequency, TF over GST control) | 1.14 fold enrichment (6-mer frequency, TF over GST control) | 1.22 fold enrichment (6-mer frequency, TF over GST control) | 1.25 fold enrichment (6-mer frequency, TF over GST control) | 1.09 fold enrichment (6-mer frequency, TF over GST control) | 1.18 fold enrichment (6-mer frequency, TF over GST control)
CTTCTG | 1.48 fold enrichment (6-mer frequency, TF over GST control) | 1.34 fold enrichment (6-mer frequency, TF over GST control) | 1.26 fold enrichment (6-mer frequency, TF over GST control) | 1.3 fold enrichment (6-mer frequency, TF over GST control) | 1.34 fold enrichment (6-mer frequency, TF over GST control) | 1.27 fold enrichment (6-mer frequency, TF over GST control) | 1.36 fold enrichment (6-mer frequency, TF over GST control) | 1.32 fold enrichment (6-mer frequency, TF over GST control) | 1.4 fold enrichment (6-mer frequency, TF over GST control)
ATTATT | 1.14 fold enrichment (6-mer frequency, TF over GST control) | 1.17 fold enrichment (6-mer frequency, TF over GST control) | 1.1 fold enrichment (6-mer frequency, TF over GST control) | 1.17 fold enrichment (6-mer frequency, TF over GST control) | 1.13 fold enrichment (6-mer frequency, TF over GST control) | 1.16 fold enrichment (6-mer frequency, TF over GST control) | 1.02 fold enrichment (6-mer frequency, TF over GST control) | 1.12 fold enrichment (6-mer frequency, TF over GST control) | 1.14 fold enrichment (6-mer frequency, TF over GST control)
ATACAT | 1.31 fold enrichment (6-mer frequency, TF over GST control) | 1.15 fold enrichment (6-mer frequency, TF over GST control) | 1.25 fold enrichment (6-mer frequency, TF over GST control) | 1.34 fold enrichment (6-mer frequency, TF over GST control) | 1.24 fold enrichment (6-mer frequency, TF over GST control) | 1.21 fold enrichment (6-mer frequency, TF over GST control) | 1.2 fold enrichment (6-mer frequency, TF over GST control) | 1.26 fold enrichment (6-mer frequency, TF over GST control) | 1.32 fold enrichment (6-mer frequency, TF over GST control)
TAAGAA | 1.09 fold enrichment (6-mer frequency, TF over GST control) | 1.1 fold enrichment (6-mer frequency, TF over GST control) | 1.15 fold enrichment (6-mer frequency, TF over GST control) | 1.05 fold enrichment (6-mer frequency, TF over GST control) | 1.04 fold enrichment (6-mer frequency, TF over GST control) | 1.04 fold enrichment (6-mer frequency, TF over GST control) | 1.12 fold enrichment (6-mer frequency, TF over GST control) | 1.04 fold enrichment (6-mer frequency, TF over GST control) | 1.15 fold enrichment (6-mer frequency, TF over GST control)
ATCTCC | 1.61 fold enrichment (6-mer frequency, TF over GST control) | 1.5 fold enrichment (6-mer frequency, TF over GST control) | 1.56 fold enrichment (6-mer frequency, TF over GST control) | 1.51 fold enrichment (6-mer frequency, TF over GST control) | 1.47 fold enrichment (6-mer frequency, TF over GST control) | 1.6 fold enrichment (6-mer frequency, TF over GST control) | 1.37 fold enrichment (6-mer frequency, TF over GST control) | 1.49 fold enrichment (6-mer frequency, TF over GST control) | 1.42 fold enrichment (6-mer frequency, TF over GST control)
